Screening data: PubChem BioAssay, National Center for Advancing Translational Sciences (NCATS)
Hits are enriched below; roughly 19% of the tested compounds scored in any of these assays.
TDP1 cell CPT: qHTS for Inhibitors of human tyrosyl-DNA phosphodiesterase 1 (TDP1): qHTS in cells in presence of CPT; chicken DT40 Tdp1-/-;hTDP1 cells + 20 nM CPT, ATP luminescence, 48 h; Potency, µM (highest dose often 46.2 µM), for the others: at the top dose activity change, negative = growth inhibition, hits mostly inhibitors; actives 12% (n = 420,000); AID 686979, 2013; further: potency means the concentration at half of the fitted maximal effect; nearly all actives have a fitted effect of over 55% in size
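Chicken DT40 Tdp1-/- cells stably complemented with human TDP1 were seeded at 400 cells/well in medium containing 20 nM camptothecin, exposed to pin-transferred compounds, and grown at 37 °C for at least 48 hr. Viability was read as ATP luminescence.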
IL-1B inflam inh: qHTS for Inhibitors of Inflammasome Signaling: IL-1-beta AlphaLISA Primary Screen; THP-1 LPS/ATP IL-1B secretion, AlphaLISA, 16 h; hits give low values; activity change, % at 57.5 µM; actives 4.7% (n = 360,000); AID 743279, 2014; in the data active means activity change below about -50%; inconclusive means mostly about -30% to -49%
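THP-1 cells pretreated 1 hr with compounds (up to 57.5 uM final), then stimulated with LPS (250 ng/mL final) plus ATP (1.25 mM final); secreted IL-1B measured by AlphaLISA after 16 hr, decreased signal indicating inhibition.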
TDP1 cell noCPT: qHTS for Inhibitors of human tyrosyl-DNA phosphodiesterase 1 (TDP1): qHTS in cells in absence of CPT | DT40 Tdp1-/- hTDP1 cells, no CPT, ATP luminescence, 48 h | Potency, µM (series often up to 46.2 µM), for the others: at the highest dose activity change, negative = growth inhibition, hits mostly inhibitors | actives 15% (n = 420,000) | AID 686978, 2013; further: potency means the concentration at half of the fitted maximal effect; nearly all actives have a fitted effect of over 55% in size
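No-CPT arm: Tdp1-/-;hTDP1 DT40 cells (400/well) plus compounds, incubated ≥48 hr at 37 °C. Readout CellTiter-Glo luminescence.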
HT1080-NT tox: qHTS for induction of synthetic lethality in tumor cells producing 2HG: qHTS for the HT-1080-NT fibrosarcoma cell line. HT-1080-NT fibrosarcoma viability, CellTiter-Glo ATP luminescence, 48 h. Potency, µM (series often up to 46.1 µM), without a hit: at the top dose activity, negative = less viability, usual class: cytotoxic. actives 1.6% (n = 360,000);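 further: NT is the 2HG producing partner of a matched IDH1 knockdown line; potency means the concentration at half of the fitted maximal effect; 0% = DMSO-treated cells and -100% = media-only wells without cells; nearly all actives have a fitted effect of over 55% in size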
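Viability of the 2HG-overproducing fibrosarcoma line after 48 hours of compound exposure at 37 degrees C was determined by luminescence with CellTiter-Glo, and concentration-effect curves were then fitted and categorized.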
HT1080 IDH1KD tx: qHTS for induction of synthetic lethality in tumor cells producing 2HG: qHTS for the HT-1080-IDH1KD cell line | HT-1080 IDH1 knockdown viability, ATP luminescence, 48 h | Potency, µM (titrated, usually from 46.1 µM), for inactives: at the highest dose activity, negative = toxicity, actives largely listed as cytotoxic | actives 2% (n = 360,000);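 further: potency means the concentration at half of the fitted maximal effect; 0% = DMSO wells and -100% = cell-free medium wells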
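Knockdown cells (IDH1KD HT-1080) received compounds 2 h after plating at 750 cells/well and were kept 48 h at 37 °C in 5% FBS RPMI. A CellTiter-Glo luminescence read gave % activity for curve fitting.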
An asterisk follows results filed as active. Unless noted, the call rests on the fitted dose curve; in most records, active means well fitted curve in the direction sought with a large enough effect; inconclusive means small, poorly fitted or top-dose-only effect, or another doubt; inactive means no such curve, though single readings can be large; an effect the other way counts as inactive or inconclusive. Unless noted, on the % scale 0 is the no-effect control and ±100 the full control effect.

For O=C(Nc1ccc(N2CCOCC2)cc1)C1CCN(S(=O)(=O)c2ccccc2F)CC1 the results were TDP1 cell CPT -11%, IL-1B inflam inh 0, TDP1 cell noCPT -15%, HT1080-NT tox -12% and HT1080 IDH1KD tx -4%.
Screening O=C(COC(=O)c1cc[n+]([O-])cc1)Nc1ccc([N+](=O)[O-])cc1C(F)(F)F returned TDP1 cell CPT 0%, IL-1B inflam inh 2, TDP1 cell noCPT -3%, HT1080-NT tox 11% and HT1080 IDH1KD tx 11%.
Screening O=C(Cn1cnc2ccccc21)Nc1ccc2c(c1)OCCCO2 returned TDP1 cell CPT 8.2µM*, IL-1B inflam inh 0, TDP1 cell noCPT 2.3µM*, HT1080-NT tox -15% and HT1080 IDH1KD tx -12%.
`CCOC(=O)c1c(C)oc2ncnc(Nc3cc(C)cc(C)c3)c12` gave TDP1 cell CPT -15% and TDP1 cell noCPT -8%.
CCC1(c2ccccc2)ON(c2c(Br)cccc2Br)C1=O (stereo not given) was read as TDP1 cell CPT 18µM*, IL-1B inflam inh -97*, TDP1 cell noCPT 16µM*, HT1080-NT tox inconclusive and HT1080 IDH1KD tx 18µM*.
`CCOc1cc(C(c2c(C)[nH][nH]c2=O)c2c(C)[nH][nH]c2=O)ccc1O` gave TDP1 cell CPT -19%, IL-1B inflam inh -63*, TDP1 cell noCPT -8%, HT1080-NT tox 2% and HT1080 IDH1KD tx 12%.
For CCCS(=O)(=O)c1c(S(=O)(=O)CCC)c2ccc(C(N)=O)cn2c1C(=O)c1ccc(F)cc1 the results were TDP1 cell CPT 4%, IL-1B inflam inh 27, TDP1 cell noCPT -3%, HT1080-NT tox -11% and HT1080 IDH1KD tx -4%.
For CC(C)=C1SC(N2CCN(Cc3ccccc3)CC2)=NC1=O the results were TDP1 cell CPT -10%, IL-1B inflam inh -12, TDP1 cell noCPT -26%, HT1080-NT tox -11% and HT1080 IDH1KD tx 1%.
Screening COc1ccc(NC(=O)CCc2c(C)nc3c(-c4ccc(F)cc4)c(C)nn3c2C)c(OC)c1 returned TDP1 cell CPT 23µM* and TDP1 cell noCPT 21µM*.
`CCOC(=O)C1=C(CSc2nc(-c3ccccc3)ccc2C#N)OC(N)=C(C#N)C1c1ccccc1` (stereo not given) gave TDP1 cell CPT 3.7µM*, IL-1B inflam inh 0, TDP1 cell noCPT 2.9µM*, HT1080-NT tox 10% and HT1080 IDH1KD tx 7%.
For COc1ccc(C2CC(c3cccs3)=NN2C(=O)CCl)cc1OC (stereo not given) the results were TDP1 cell CPT 2.6µM*, IL-1B inflam inh -103*, TDP1 cell noCPT 3.3µM*, HT1080-NT tox 4.6µM* and HT1080 IDH1KD tx 7.3µM*.
Screening CCn1c(O)c(N=NC(=O)C(O)c2ccccc2)c2ccccc21 (stereo not given) returned TDP1 cell CPT 23µM*, IL-1B inflam inh -22, TDP1 cell noCPT 21µM*, HT1080-NT tox -3% and HT1080 IDH1KD tx -7%.
`O=S(=O)(Nc1ccc(F)cc1F)c1ccc(Br)s1` gave TDP1 cell CPT -23% and TDP1 cell noCPT -20%.
CN(C)c1cccc(NC(=O)C2Cc3c(-c4ccccc4Oc4ccccc4)ccnc3O2)c1 (stereo not given) was read as TDP1 cell CPT inconclusive, IL-1B inflam inh -27, TDP1 cell noCPT inconclusive, HT1080-NT tox -12% and HT1080 IDH1KD tx inconclusive.
Cn1c(Cl)c(/C=N/OC(=O)C(C)(C)C)c2ccccc21 was read as TDP1 cell CPT 3%, IL-1B inflam inh 0, TDP1 cell noCPT -5%, HT1080-NT tox 16% and HT1080 IDH1KD tx 27%.
`CC(C)(C)c1ccc(S(=O)(=O)NC(=O)C2(C)CCN2C(=O)C2(c3ccc(Cl)cc3)CC2)cc1` (stereo not given) gave TDP1 cell CPT inconclusive, IL-1B inflam inh 31, TDP1 cell noCPT -26%, HT1080-NT tox -20% and HT1080 IDH1KD tx -5%.
Screening Cc1cccc(NC(=O)C(C)Sc2ncnc3sccc23)c1 (stereo not given) returned TDP1 cell CPT 18µM*, IL-1B inflam inh -2, TDP1 cell noCPT 15µM*, HT1080-NT tox -10% and HT1080 IDH1KD tx -19%.
